SENP8 block-1: human SENP8 protease inhibitors, primary screen, biochemical, fluorescence, Nedd8 protein substrate, uHTS | AID 602440, 2012 | Sentrin-specific protease 8 (Homo sapiens), Q96LD8 | inhibition, % at 20 µM | hit rate 0.64% among 360,000 | recombinant SENP8; in the data active means inhibition mostly above about 40%, no sharp cut-off; inactive means mostly below about 27%
Target sequence (Q96LD8 whole entry, looked up): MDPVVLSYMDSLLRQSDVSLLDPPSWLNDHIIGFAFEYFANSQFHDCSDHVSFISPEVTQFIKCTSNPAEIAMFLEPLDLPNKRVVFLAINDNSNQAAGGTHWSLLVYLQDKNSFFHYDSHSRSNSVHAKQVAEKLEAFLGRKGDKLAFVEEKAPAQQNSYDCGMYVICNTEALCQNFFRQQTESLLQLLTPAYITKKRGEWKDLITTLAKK
Platelet DG rel: inhibitors of platelet dense granule secretion, primary screen, cell-based, MLPCN, human platelets; human platelet-rich plasma, SFLLRN dense granule ATP release, luminescence; hit rate 0.22% among 300,000; inhibition, %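 (compounds screened at 7.5 µM in platelet-rich plasma)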;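 active means mean replicate score, as percent of positive control, at or above 50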
SENP6 block: SENP6 protease inhibitors, primary screen, biochemical, luminescence, uHTS; inhibition, % at 10 µM; Sentrin-specific protease 6 (Homo sapiens), Q9GZR1; Recombinant SENP6 catalytic domain, aminoluciferin luminescence; hit rate 1.8% among 330,000; AID 2599, 2010;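 active means inhibition above about 50% at the single tested dose, limit read from the data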;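 further: plate controls were DMSO wells with enzyme for no effect and DMSO wells lacking enzyme for full effect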
SENP8 block-2: SENP8 protease inhibitors, primary screen, biochemical, luminescence; Sentrin-specific protease 8 (Homo sapiens), Q96LD8; purified SENP8, Z-RLRGG-aminoluciferin cleavage; inhibition, % at 10 µM; hit rate 1.2% among 330,000; AID 2540, 2010; in the data active means inhibition above about 50%
SENP7 block: SENP7 protease inhibitors, primary screen, biochemical, luminescence, uHTS; recombinant SENP7, Z-RLRGG-aminoluciferin luminescence, 40 min; inhibition, % at 5 µM; hit rate 1.5% among 330,000;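 active means inhibition above about 50% at the single test dose, limit read from the data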;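 further: plate controls were DMSO with enzyme for no effect and no enzyme buffer wells for full effect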
Target sequence (Q9BQF6 706-1050 limits assumed): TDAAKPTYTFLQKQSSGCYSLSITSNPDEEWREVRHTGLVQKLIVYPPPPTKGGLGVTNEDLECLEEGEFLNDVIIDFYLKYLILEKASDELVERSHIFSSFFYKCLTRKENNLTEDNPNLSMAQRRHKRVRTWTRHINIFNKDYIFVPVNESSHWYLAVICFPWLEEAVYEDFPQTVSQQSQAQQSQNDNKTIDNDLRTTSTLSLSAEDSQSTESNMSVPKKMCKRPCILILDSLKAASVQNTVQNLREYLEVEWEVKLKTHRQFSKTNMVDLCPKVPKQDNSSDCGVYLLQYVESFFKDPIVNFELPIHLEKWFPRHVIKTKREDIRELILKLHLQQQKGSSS
SENP8 confirm: SENP8 protease inhibitors, retest, confirmation, biochemical, luminescence, single concentration. Recombinant SENP8, Z-RLRGG-aminoluciferin luminescence, 60 min. AID 488912, 2010. shares compounds with SENP7 block. inhibition, % at 12.5 µM. hit rate 40% among 6,200;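 active means mean inhibition across replicates above about 50%, limit read from the data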
SENP6 confirm: SENP6 protease inhibitors, confirmation, biochemical, luminescence, single concentration; AID 488915, 2010; hit rate 58% among 6,200; shares compounds with SENP7 block; inhibition, % at 12.5 µM; recombinant SENP6, Z-RLRGG-aminoluciferin luminescence
SENP7 conf: SENP7 protease inhibitors, retest, confirmation, biochemical, luminescence, single concentration | shares compounds with SENP7 block | recombinant SENP7, Z-RLRGG-aminoluciferin luminescence, 40 min | inhibition, % at 12.5 µM | hit rate 69% among 6,200
Casp3 select: caspase-3 protease inhibitors, confirmation, selectivity assay for SENP inhibitor project, biochemical, single concentration; hit rate 60% among 6,200; purified caspase-3, Z-DEVD-aminoluciferin luminescence, 60 min; shares compounds with SENP7 block; inhibition, % at 12.5 µM; AID 488918, 2010;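 active means mean inhibition above about 50%, limit read from the data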;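 further: plate controls were enzyme with DMSO for no effect and wells without caspase-3 for full effect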
Luc interf: counter-screen for SENP inhibitors: luminescence interference | Pre-incubated SENP8/Z-RLRGG-aminoluciferin, luciferase luminescence interference | hit rate 39% among 6,200 | inhibition, % at 12.5 µM | shares compounds with SENP7 block;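 active means mean inhibition above about 50% when retested at one dose, limit read from the data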;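 further: plate controls were DMSO wells with completed reaction for no effect and substrate without enzyme for full effect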
Starred values were filed as active, the others as inactive; i = inactive; x = not tested or not shown. In the library only some 2.4% were active in any assay of this set; here they are far more common.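 How the source made its calls, unless noted: active means mean inhibition above about 50% in the one-dose retest (limit read from the data); inactive means the rest.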

SMILES	SENP8 block-1	Platelet DG rel	SENP6 block	SENP8 block-2	SENP7 block	SENP8 confirm	SENP6 confirm	SENP7 conf	Casp3 select	Luc interf
Fc1ccc2nc(Nc3nc4cc5c(cc4s3)OCO5)sc2c1	-395	3	-23	-17	5	x	x	x	x	x
Cc1nc(NC(=O)c2cc3ccccc3o2)sc1C	-27	7	89*	89*	90*	71*	91*	100*	93*	33
O=c1cc(-c2ccccc2)oc2cc(O)c(O)c(O)c12	0	x	6	10	-3	x	x	x	x	x
CCC1(CC(C)C)SC(N)=NC1=O (configuration not stated)	8	x	x	x	x	x	x	x	x	x
O=c1[nH]c2c(c(=O)[nH]1)OCN(Cc1ccccc1)C2	3	x	x	x	x	x	x	x	x	x
CCCC(=O)Nc1ccc2oc(-c3ccc(OC)c(Br)c3)nc2c1	-274	6	21	-20	51*	-7	0	2	6	5
O=C(/C=C/c1ccccc1Cl)Nc1cccnc1	14	5	93*	86*	93*	13	92*	100*	89*	90*
CCCCCCN1C[C@@H](n2cc(COC(=O)c3ccccc3)nn2)[C@H](O)C[C@@H]1c1ccc(OC)cc1	4	x	x	x	x	x	x	x	x	x
O=C(Nc1ccc2c(c1)OCO2)c1cnccn1	-1	9	6	11	19	x	x	x	x	x
Fc1ccc(-c2cn3cc(C(F)(F)F)cc(Cl)c3n2)cc1	-150	1	75*	34	82*	59*	77*	86*	58*	46
Cc1ccccc1-n1nnnc1SCC(=O)NCC1CCCO1 (configuration not stated)	4	4	6	-9	-9	x	x	x	x	x
CCN(CC)CCNC(=O)c1ccc(N2CCCCC2)c(NS(=O)(=O)c2ccc(C)cc2)c1	-23	0	-18	7	8	x	x	x	x	x
COCCNC(=S)N(CCc1c(C)[nH]c2ccc(F)cc12)Cc1ccco1	8	-1	-3	-3	-4	x	x	x	x	x
Cc1ccc(CSc2ccc(-c3cccs3)nn2)cc1	16	-12	25	8	69*	12	12	6	13	6
CC(=O)Nc1nc(-c2ccc3c(c2)OCO3)cs1	27	13	52*	9	41	27	24	56*	52*	22
CCC(=O)N(CCC(Cc1ccccc1)c1ccco1)Cc1ccco1 (configuration not stated)	-25	0	2	-13	1	x	x	x	x	x
O=C(Nc1ccc2ccccc2c1)c1ccc(Cl)cc1	9	-6	41	-2	51*	-8	15	33	67*	13
COc1ccc(OC)c(S(=O)(=O)Oc2ccc(N)c3ccccc23)c1	-14	8	94*	72*	28	2	24	19	3	3
COc1cc(-c2nc(-c3cccnc3)no2)cc(OC)c1OC	-21	-2	3	-3	2	x	x	x	x	x
Cc1ccc(CNc2ncccc2-c2nc3cc(Cl)ccc3o2)cc1	-260	3	10	-2	15	x	x	x	x	x
c1csc(-c2nc(CN3CCSCC3)cs2)c1	-19	16	80*	74*	88*	80*	80*	96*	94*	86*
Cc1c(C(=O)Nc2ccccc2)cnn1-c1ccccc1	25	5	25	21	26	x	x	x	x	x
CC(/C=C1\SC(=S)N(NC(=O)c2ccncc2)C1=O)=C\c1ccccc1	19	-12	-17	1	0	x	x	x	x	x
Nc1c(C(=O)Nc2cccc(F)c2)nnn1-c1ccc2c(c1)OCCO2	10	13	43	17	83*	14	23	94*	69*	13
Nc1ccc(C2=Nc3cccc4cccc(c34)N2)cc1	11	-10	x	x	x	x	x	x	x	x
SMILES	SENP8 block-1	Platelet DG rel	SENP6 block	SENP8 block-2	SENP7 block	SENP8 confirm	SENP6 confirm	SENP7 conf	Casp3 select	Luc interf
COc1cc(/C=N/N2CCOCC2)ccc1OC(=O)c1ccco1	-2	19	60*	40	70*	60*	57*	88*	67*	77*
Cc1ccccc1C(=O)Nc1ccc(Br)cn1	6	3	59*	39	51*	7	40	79*	63*	16
COc1cccc(N=NC2C(=O)N(C(N)=S)N=C2C)c1 (configuration not stated)	25	-1	85*	79*	68*	71*	86*	98*	91*	42
Cc1cc(C)n2c(NC3CCCCC3)c(-c3ccc(F)cc3)nc2n1	-92	x	x	x	x	x	x	x	x	x
c1ccc(-c2nnc(-c3ccccn3)nn2)nc1	33	36	14	79*	11	-4	54*	85*	86*	66*
CC(C)OCCCNc1ncc2c(n1)CC(c1cccs1)CC2=O (configuration not stated)	13	-9	11	-1	8	x	x	x	x	x
Nc1c(-c2ccccc2)cnn1-c1ccccc1	11	14	79*	70*	83*	75*	72*	94*	88*	78*
CCOC(=O)c1ccccc1NC(=O)CSc1nc2[nH]ncc2c(=O)[nH]1	-1	-2	-11	-5	3	x	x	x	x	x
CC(=Nc1ccccc1)c1sc2ccccc2c1O	-76	8	85*	80*	76*	88*	88*	98*	77*	76*
COc1ccc(-c2cn3cc(C)ccc3n2)cc1OC	-333	18	57*	36	16	68*	65*	90*	89*	78*
Nc1cccc(-c2nc3ccc(C(=O)c4ccccc4)cc3[nH]2)c1	-24	14	85*	71*	81*	80*	76*	93*	63*	83*
